Data on 8 molecules can be found in PubChem BioAssay (Tox21).

Assay [1] can be described thus: Nuclear factor erythroid 2-related factor 2/antioxidant responsive element (Nrf2/ARE) small molecule agonists: luciferase reporter gene qHTS assay in human keratinocytes (AID 1919969; further: nearly all actives have a fitted effect of over 35% in size). (A reporter such as luciferase makes a cellular process visible.)
Assay [2] has as its target Gonadotropin-releasing hormone receptor (Homo sapiens) (UniProt P30968). The assay is described as follows: Human gonadotropin-releasing hormone receptor (GnRHR) small molecule agonists, calcium flux assay in GnRHR-HEK293 cells (AID 1920063). Further: nearly all actives have a fitted effect of over 35% in size. The procedure, abridged: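 Intracellular calcium rise is the read-out: engineered human GnRHR HEK293 cells, dye-loaded, are exposed to DMSO-dissolved compounds and fluorescence at Ex/Em 480/540 is tracked for 3 min.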

In assay [3] the target is KiSS-1 receptor (Homo sapiens) (UniProt Q969F8). The assay is described as follows: Human kisspeptin (KISS1R) small molecule agonists, calcium flux assay in KISS1R-HEK293 cells (AID 1920064; active means well fitted activation curve with a large enough effect in the repeat runs). The procedure, abridged:
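Concentration-response testing used 15 concentrations in triplicate on human KISS1R-expressing HEK293 cells. Calcium-dependent fluorescence (Ex/Em 480/540) was followed kinetically for 3 min after compound transfer.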

Assay [4] can be described thus: p53 small molecule agonists, cell-based qHTS assay with human liver microsomes (AID 1963577). A digest of the protocol: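 In this qHTS, p53 response-element beta-lactamase cells receive test compound together with a microsome/NADPH activating system (0.5 mg/mL final each) and are incubated 16 h at 37 C before LiveBLAzer fluorescence detection.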
(In general: In qHTS, concentration-response curves come from the screen itself.)

Assay [5] is described as follows: p53 small molecule agonists, cell-based qHTS assay with rat liver microsomes (AID 1963578). A digest of the protocol:
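Agonist mode in p53RE-bla reporter cells, with compounds co-incubated 16 h at 37 C alongside 0.5 mg/mL rat liver microsomes and 0.5 mg/mL NADPH (final), followed by a 2 h LiveBLAzer detection step.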

Assay [6] can be described thus: p53 small molecule agonists, cell-based qHTS assay with human liver microsomes: qHTS cell viability counter screen (AID 1963579). Further: nearly all actives have a fitted effect of over 45% in size. The procedure, abridged:
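Metabolically activated exposure: compounds, human liver microsomes and NADPH (0.5 mg/mL final apiece) were added to p53RE-bla cells seeded 5 h earlier, left 16 h at 37 C, and then assessed for viability by CellTiter-Glo luminescence.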

A short description of assay [7]: p53 small molecule agonists, cell-based qHTS assay with rat liver microsomes: qHTS cell viability counter screen (AID 1963580). Further: nearly all actives have a fitted effect of over 45% in size. The procedure, abridged:
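Cytotoxicity counter screen: intracellular ATP measured by CellTiter-Glo luminescence in the same wells as the beta-lactamase reporter read, on HCT-116 p53RE-bla cells exposed 16 h at 37 C to compounds with rat liver microsomes and NADPH, each 0.5 mg/mL final.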

Assay [8] in a line: p53 small molecule agonists, cell-based qHTS assay: qHTS cell viability counter screen (AID 1963581). Further: nearly all actives have a fitted effect of over 45% in size. A digest of the protocol: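 Luminescence from CellTiter-Glo, reflecting ATP content, serves as the cytotoxicity measure; it is taken after the 2 h reporter substrate step in HCT-116 p53RE-bla cells dosed for 16 h at 37 C.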
Assay [9] is described as follows: p53 small molecule agonists, cell-based qHTS assay (AID 1963582; active means well fitted activation curve with a large enough effect in the signal ratio in the repeat runs, not every such curve was filed as active; the % refers to the signal ratio). The procedure, abridged: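 After plating, p53RE-bla cells sat 5 h in the incubator; compounds or DMSO vehicle were pinned in; a 16 h incubation at 37 C followed; FRET substrate was added and, 2 h later at RT, fluorescence was measured.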
Assay [10] concerns the target 5-hydroxytryptamine receptor 2A (Homo sapiens) (UniProt P28223). The assay is described as follows: 5-hydroxytryptamine receptor 2A (HTR2A) small molecule antagonists, cell-based qHTS assay (AID 1963586). Further: nearly all actives have a fitted effect of over 45% in size. Further: potency means the concentration at half of the fitted maximal effect. The procedure, abridged:
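CHO cells stably expressing human HTR2A were plated for 18 h at 37 C, then loaded with calcium dye for 1 h. Compounds were preincubated 5 min at room temperature before DOI (4 nM solution) was added. Kinetic fluorescence was read for 3 min.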

Assay [11] shares this target. The assay is described as follows: 5-hydroxytryptamine receptor 2A (HTR2A) small molecule agonists, cell-based qHTS assay (AID 1963587). Further: nearly all actives have a fitted effect of over 30% in size. Further: potency means the concentration at half of the fitted maximal effect. A digest of the protocol: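 CHO cells stably expressing human HTR2A, plated 18 h, loaded with calcium dye 1 h at 37 C. Agonist mode: compounds added and intracellular calcium fluorescence recorded kinetically for 2 min at 1 sec intervals.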

Assay [12] deals with Muscarinic acetylcholine receptor M1 (Homo sapiens) (UniProt P11229). The assay is described as follows: Cholinergic receptor muscarinic 1 (CHRM1) small molecule antagonists, cell-based qHTS assay (AID 1963588). Further: nearly all actives have a fitted effect of over 40% in size. A digest of the protocol: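 Compounds were tested at 15 concentrations in three independent runs. Dye-loaded CHRM1-CHO cells were exposed 5 min at room temperature before stimulation by acetylcholine added at 50nM. Intracellular calcium was read kinetically on FDSS for 3 min.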
Sequence of Muscarinic acetylcholine receptor M1 (Homo sapiens) (P11229 whole entry, looked up): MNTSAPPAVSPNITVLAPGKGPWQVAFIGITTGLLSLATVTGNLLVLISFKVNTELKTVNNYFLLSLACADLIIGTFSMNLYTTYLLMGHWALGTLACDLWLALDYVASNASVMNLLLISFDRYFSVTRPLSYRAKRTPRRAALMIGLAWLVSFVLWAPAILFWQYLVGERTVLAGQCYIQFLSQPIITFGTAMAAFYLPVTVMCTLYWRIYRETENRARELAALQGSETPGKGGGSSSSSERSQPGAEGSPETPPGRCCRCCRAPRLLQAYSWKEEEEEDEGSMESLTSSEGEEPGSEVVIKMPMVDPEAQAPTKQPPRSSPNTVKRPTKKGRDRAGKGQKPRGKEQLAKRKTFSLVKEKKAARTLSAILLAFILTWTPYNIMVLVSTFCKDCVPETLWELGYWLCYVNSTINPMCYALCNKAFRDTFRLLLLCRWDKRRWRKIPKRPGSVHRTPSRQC

The target is the same in assay [13]. The assay is described as follows: Cholinergic receptor muscarinic 1 (CHRM1) small molecule agonists, cell-based qHTS assay (AID 1963589). Further: nearly all actives have a fitted effect of over 35% in size. A digest of the protocol: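 Fluorescent calcium dye reports M1 activation in stably transfected CHO cells. Compounds, 15 concentrations, added after 1 h dye loading at 37 C; kinetic reading at 1 sec intervals.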
The nature of assay [14]: cAMP Responsive Elements (CRE) small molecule antagonists, cell-based qHTS assay (AID 1963591; active means well fitted inhibition curve with a large enough effect in the signal ratio in the repeat runs, not every such curve was filed as active; the % refers to the signal ratio). The procedure, abridged:
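Stimulation used NKH477 at a final 0.25 uM for 3 h in compound-treated CRE-bla HEK293T cells, seeded 18 h beforehand. Reporter activity was measured with LiveBLAzer B/G FRET substrate after 2 h at room temperature.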

For assay [15], the target named is Beta-2 adrenergic receptor (Homo sapiens) (UniProt P07550). The assay is described as follows: Adrenergic beta2 receptor (ADRB2) small molecule antagonists, cell-based qHTS assay (AID 1963592). Further: series mostly up to about 92 µM; nearly all actives have a fitted effect of over 50% in size. The procedure, abridged: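 Assay format: CHO-ADRB2 cells, 18-20hr seeding at 37C/5% CO2, then compound plus 1nM isoproterenol agonist mix for 0.5hr RT. Homogeneous time-resolved fluorescence cAMP detection after 1hr, expressed as 665/615 nm ratio.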
Sequence of Beta-2 adrenergic receptor (Homo sapiens) (P07550 whole entry, looked up): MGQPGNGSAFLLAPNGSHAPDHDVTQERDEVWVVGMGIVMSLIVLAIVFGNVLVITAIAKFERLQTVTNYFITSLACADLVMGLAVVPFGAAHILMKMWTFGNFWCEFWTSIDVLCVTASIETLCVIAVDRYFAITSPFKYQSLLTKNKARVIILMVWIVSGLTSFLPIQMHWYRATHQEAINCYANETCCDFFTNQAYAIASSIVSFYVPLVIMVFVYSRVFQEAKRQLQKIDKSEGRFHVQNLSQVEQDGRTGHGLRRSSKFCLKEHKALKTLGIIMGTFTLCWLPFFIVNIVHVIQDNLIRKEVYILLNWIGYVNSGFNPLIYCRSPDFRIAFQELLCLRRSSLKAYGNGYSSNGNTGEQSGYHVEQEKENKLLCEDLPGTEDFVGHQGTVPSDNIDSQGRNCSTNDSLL

The target in assay [16] is D(2) dopamine receptor (Homo sapiens) (UniProt P14416). The assay is described as follows: Dopamine D2 receptor (DRD2) small molecule agonists, cell-based qHTS assay (AID 1963594). Further: nearly all actives have a fitted effect of over 35% in size. The procedure, abridged: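 HEK293 cells stably expressing human DRD2, pre-treated with PDE inhibitor Ro20-1724 (0.1 mM final) and compound 10 min at room temperature, then stimulated with NKH477 (200nM […]) for 30 min. cAMP read by HTRF (665/620 nm).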
Sequence of D(2) dopamine receptor (Homo sapiens) (P14416 whole entry, looked up): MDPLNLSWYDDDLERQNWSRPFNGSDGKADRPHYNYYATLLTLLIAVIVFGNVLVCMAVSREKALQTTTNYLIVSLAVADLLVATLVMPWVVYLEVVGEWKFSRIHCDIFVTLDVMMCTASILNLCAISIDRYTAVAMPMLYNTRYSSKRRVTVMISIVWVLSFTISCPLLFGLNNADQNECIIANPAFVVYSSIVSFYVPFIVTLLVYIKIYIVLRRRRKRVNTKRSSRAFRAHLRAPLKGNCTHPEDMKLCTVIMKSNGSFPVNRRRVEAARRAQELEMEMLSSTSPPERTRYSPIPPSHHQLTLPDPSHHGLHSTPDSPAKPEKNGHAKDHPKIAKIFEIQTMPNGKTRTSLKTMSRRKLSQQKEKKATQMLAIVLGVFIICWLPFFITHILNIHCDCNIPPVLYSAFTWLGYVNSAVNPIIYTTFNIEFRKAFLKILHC

Assay [17] shares this target. The assay is described as follows: Dopamine D2 receptor (DRD2) small molecule antagonists, cell-based qHTS assay (AID 1963595; active means well fitted inhibition curve with a large enough effect in the signal ratio in the repeat runs, with a control signal flat; the % refers to the signal ratio). The procedure, abridged: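 Antagonist mode in DRD2-HEK293 cells: after compound addition with 0.1 mM Ro20-1724, cells received quinpirole (12 nM) and NKH477 (200 nM) for 30 min at room temperature; HTRF cAMP read after 1 h detection.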
The nature of assay [18]: cAMP Responsive Elements (CRE) small molecule agonists, cell-based qHTS assay (AID 1963590). A digest of the protocol:
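Compound exposure lasted 3 h at 37 C/5% CO2 in CRE-bla HEK 293T cells grown in assay medium with 10% dialyzed FBS and 25 mM HEPES. Reporter signal came from LiveBLAzer B/G FRET substrate, 2 h, room temperature.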

For assay [19], the target named is Beta-2 adrenergic receptor (Homo sapiens) (UniProt P07550). The assay is described as follows: Adrenergic beta2 receptor (ADRB2) small molecule agonists, cell-based qHTS assay (AID 1963593).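 Further: CHO cells stably overexpressing human ADRB2.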 A digest of the protocol: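 CHO cells stably over-expressing ADRB2 were plated overnight at 37C, then dosed with compounds plus a stimulation mix containing 100uM IBMX and 25uM Ro-20-1724 for 0.5hr at room temperature. cAMP was measured by HTRF competition, 1hr.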

A short description of assay [20]: G protein-coupled receptor (GPCR) small molecule agonists, calcium flux assay: HEK293 wild type cell line counter screen (AID 1920065). The procedure, abridged: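 Fluorescence intensity signals activation. After overnight (18 h) culture and a 1 h calcium dye load at 37 C, compounds are added by pin tool and the plate read at 480/540 nm for 3 min in 1 s steps.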
(In general: Calcium flux is commonly read through the fluorescence of an indicator in the cells.)

“And” between values parts separate entries of the source, which are not always exact repeats. Identical values can stand only once. A number with no mark means an inactive call. Inconclusive results are not listed. The source made the active and inactive calls. Unless noted, the call rests on the fitted dose curve.

Sequence of 5-hydroxytryptamine receptor 2A (Homo sapiens) (P28223 whole entry, looked up): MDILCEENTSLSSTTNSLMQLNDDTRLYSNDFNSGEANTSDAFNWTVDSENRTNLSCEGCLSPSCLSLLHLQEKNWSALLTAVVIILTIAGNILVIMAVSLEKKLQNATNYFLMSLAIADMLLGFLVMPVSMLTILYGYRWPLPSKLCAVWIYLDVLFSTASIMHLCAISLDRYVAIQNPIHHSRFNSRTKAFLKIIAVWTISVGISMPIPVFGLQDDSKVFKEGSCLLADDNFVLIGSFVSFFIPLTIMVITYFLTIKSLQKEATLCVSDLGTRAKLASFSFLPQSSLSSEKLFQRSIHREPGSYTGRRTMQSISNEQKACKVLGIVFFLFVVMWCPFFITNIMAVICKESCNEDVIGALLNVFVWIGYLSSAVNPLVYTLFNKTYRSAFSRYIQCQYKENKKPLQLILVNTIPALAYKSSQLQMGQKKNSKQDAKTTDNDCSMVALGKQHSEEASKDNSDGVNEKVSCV
Sequence of KiSS-1 receptor (Homo sapiens) (Q969F8 whole entry, looked up): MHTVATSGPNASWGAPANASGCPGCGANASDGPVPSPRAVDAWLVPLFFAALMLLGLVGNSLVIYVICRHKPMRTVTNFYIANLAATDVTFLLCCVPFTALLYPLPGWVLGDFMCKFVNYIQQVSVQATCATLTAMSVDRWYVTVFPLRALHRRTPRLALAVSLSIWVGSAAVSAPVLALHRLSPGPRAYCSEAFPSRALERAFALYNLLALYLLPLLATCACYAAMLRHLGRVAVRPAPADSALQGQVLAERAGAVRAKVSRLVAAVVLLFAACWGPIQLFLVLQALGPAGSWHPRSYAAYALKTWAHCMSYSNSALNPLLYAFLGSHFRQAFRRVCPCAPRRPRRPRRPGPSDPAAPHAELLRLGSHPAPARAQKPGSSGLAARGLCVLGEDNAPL
Sequence of Gonadotropin-releasing hormone receptor (Homo sapiens) (P30968 whole entry, looked up): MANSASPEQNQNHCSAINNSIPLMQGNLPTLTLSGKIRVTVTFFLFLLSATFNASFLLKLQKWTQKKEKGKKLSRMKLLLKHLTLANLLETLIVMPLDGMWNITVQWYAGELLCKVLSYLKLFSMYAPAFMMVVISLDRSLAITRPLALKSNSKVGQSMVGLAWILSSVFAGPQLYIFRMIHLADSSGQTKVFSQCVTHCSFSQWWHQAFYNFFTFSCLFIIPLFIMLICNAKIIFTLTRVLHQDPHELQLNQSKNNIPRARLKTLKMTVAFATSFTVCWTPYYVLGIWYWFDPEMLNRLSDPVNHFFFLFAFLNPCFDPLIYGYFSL

As for `CC(C)CC(=O)OCc1ccccc1`, the Potency result in assay [1], in assay [2], in [3], in [4], in [5] and in assay [6] was “inactive” each time. The Potency result in assay [7], in [8], in assay [9], in [10], in assay [11] and in assay [12] was “inactive” throughout. Also, the Potency result in assay [13], in assay [14], in [15], in assay [16] and in [17] was “inactive” each time.
Take `CC1CCc2nccnc21` (stereo not drawn): the Potency entry in [1], in [2], in assay [4], in [5], in [6] and in assay [7] was “inactive” in each case. For the same molecule, the Potency entry in [8], in [9], in assay [10], in [11], in [12] and in assay [13] was “inactive” in each case. The Potency result in assay [18], in assay [15], in assay [19] and in [16] was “inactive” in each case.
`CCCC(=O)OCC(COC(=O)CCC)OC(=O)CCC`: the Potency entry in [1], in assay [2], in [3], in assay [5], in assay [6] and in assay [7] was “inactive” each time. In addition, the Potency result in assay [8], in assay [9], in assay [10], in [11], in assay [13] and in assay [18] was “inactive” throughout. Also, the Potency result in [14], in assay [15], in assay [19], in assay [16] and in assay [17] was “inactive” throughout.
In the case of `CC(C)(C)C(=O)C(Oc1ccc(Cl)cc1)n1ccnc1` (stereo not drawn), the Potency entry in assay [1], in assay [3], in assay [4], in assay [6], in assay [7] and in assay [8] was “inactive” throughout. Also, the Potency result in [9], in assay [10], in assay [11], in assay [12], in assay [13] and in [18] was “inactive” each time. Moreover, the Potency result in assay [14], in [15], in [19], in assay [16] and in assay [17] was “inactive” throughout.
Regarding `CCC(C(=O)NC(N)=O)c1ccccc1` (stereo not drawn), the Potency entry in assay [1], in [2], in assay [3], in [5], in assay [7] and in assay [8] was “inactive” throughout. Besides, the Potency result in assay [9], in assay [10], in assay [11], in [12], in [13] and in [18] was “inactive” in each case. Moreover, the Potency entry in [14], in [16] and in [17] was “inactive” each time.
Turning to `CC(=O)c1ccc2ccccc2c1`, the Potency entry in [2], in assay [3], in [20], in assay [4], in [5] and in [6] was “inactive” each time. The Potency result in assay [7], in assay [8], in [9], in assay [10], in assay [11] and in assay [12] was “inactive” each time. The Potency result in assay [18], in assay [14], in assay [15], in [19], in [16] and in [17] was “inactive” throughout.
On to `CCCCCCOCCOCCO`, for which the Potency result in assay [2], in [3], in [20], in [6], in [7] and in assay [8] was “inactive” each time. Also, the Potency result in [10], in [11], in assay [12], in [13], in assay [18] and in assay [14] was “inactive” each time. For the same molecule, the Potency entry in assay [16] and in assay [17] was “inactive” throughout.
`N[C@@H](Cc1c[nH]c2ccc(O)cc12)C(=O)O`: the Potency result in [2], in assay [3], in assay [6], in assay [7], in assay [8] and in assay [12] was “inactive” in each case. Moreover, the Potency result in assay [13], in assay [18], in assay [14], in assay [15], in [16] and in [17] was “inactive” in each case. Further, the Potency in assay [10] was 364 nM (active) and 6.5 µM (active); in assay [11], 599 nM (active) and 8.49 µM (active).
